The text below walks through data of PubChem BioAssay (NCI).

About 83,000 compounds went through this panel and 20% of them were active in at least one assay; those are over-represented in the sample as a whole.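 Note: values are percent growth. 100 is the growth of untreated cells, values between 100 and 0 indicate rising inhibition; between -100 and 0 indicates cell death.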 Calls of active or inactive are those of the source. Rule for the calls: active = growth percent below 10; inactive = the rest.

The test system of the assay is HCT-116 colon. The experiment in a line: NCI-60 one-dose screen, 48 h (100 = growth as untreated, 0 = no growth, -100 = all killed). To be noted: 10 µM unless noted.
For `CCC1C(=O)COC1=O` (configuration not stated), the growth was 85.8% (inactive).
In the case of `C=C(C)[C@@H]1CC[C@]2(C)[C@H](CC=C3[C@@H]4CC(C)(C)CC[C@]4(C(=O)OC)CC[C@]32C)[C@@]1(C)CC/C(N)=N/O`, the growth is 18.5% (inactive).
Regarding `O=C(/C=C/c1cccc2ccccc12)Nc1ncc(Cc2ccccc2)s1`, the growth was 8.93% (active).
With `N#Cc1c(-c2ccc(O)cc2)c2c(N)nn(-c3ccccc3)c2[nH]c1=O` the figure was 108% (inactive); with `COc1ccc(-c2c(-c3nc4ccc(N5CCOCC5)cc4[nH]3)[nH]c(C)c2C(C)=O)cc1`, 34.8% (inactive); with `c1ccc(-c2nc(Nc3ccc(-c4nc5ccccc5[nH]4)cc3)nc(N3CCOCC3)n2)cc1`, -81.5% (active).
With `Cc1cc2nc3c4cc(Cl)ccc4n(CCN(C)C)c3nc2cc1C` the figure was -12.7% (active).
On to `Cc1cc(N2CCOCC2)nc(N(CCCNc2ccnc3cc(Cl)ccc23)Cc2ccco2)n1`, for which the growth was 7.37% (active).
Consider `Cc1cc(N(CCNc2ccnc3cc(Cl)ccc23)Cc2ccco2)nc(Cl)n1`, for which the growth is -96.8% (active).
With `COc1ccc(/C=C/C(=O)NCCO)cc1` the figure was 101% (inactive).
On to `O=C1NC(c2ccc(Cl)c(Cl)c2)=C/C1=C\c1ccccc1`, for which the growth was 26.5% (inactive).
With `N#C/C(=C\c1ccc(-c2ccccc2)o1)c1nc(-c2ccco2)cs1` the figure was 87% (inactive); with `C=C1C(=O)O[C@H]2[C@H]1CC/C(COC(=O)NCc1c[nH]c3ccccc13)=C\CC[C@@]1(C)O[C@@H]21`, -12.3% (active); with `Cn1cc(-c2csc(-c3cn(CCN)c4ccccc34)n2)c2cccnc21`, 36.9% (inactive).
For the compound `C=C(C)[C@@H]1CC[C@]2(C)[C@H](CC[C@@H]3[C@H]4[C@H]5OC[C@@]4(CCC5(C)C)CC[C@]32C)[C@@]1(C)CCCN`, the growth was 4.71% (active).
With `CC[C@]12C=CCN3CC[C@@]4(c5cc([C@H]6CCC(=O)N6)c(OC)cc5N(C)[C@H]4[C@@](O)(C(=O)OC)[C@@H]1OC(C)=O)[C@@H]32` the figure was 100% [2.5 µM] (inactive); with `COc1cc2c(cc1-c1c(C)noc1C)ncc1nc(C3CCCCC3)n([C@@H](C)COC(F)F)c12`, 24.8% (inactive).
For `COc1ccc(/C=C(\C#N)c2cc3ccccc3n2S(C)(=O)=O)cc1`, the growth was 82.9% (inactive).
Take `CCc1cccc(CC)c1NC(=O)c1sc2nc3c(cc2c1N)CCCC3`: the growth was 71% (inactive).
With `O=C1CCC/C=C\C[C@H]2C=C(Cl)C(=O)/C2=C/C[C@H](CCCCC(F)(F)F)OC(=O)CCC/C=C\C[C@H]2C=C(Cl)C(=O)/C2=C/C[C@H](CCCCC(F)(F)F)O1` the figure was -93.4% [7.5 µM] (active); with `COc1cc(-c2cc3ncccc3c3nc(N)c4cccnc4c23)cc(OC)c1OC`, 9.87% (active).
With `COC(=O)[C@]12CC[C@@H](C)[C@H](C)[C@@H]1C1=CC[C@@H]3[C@@]4(C)C[C@@H](OC(C)=O)[C@H](O)[C@@](C)(CO)[C@@H]4[C@H](O)C[C@@]3(C)[C@]1(C)CC2` the figure was -65.4% (active); with `Cc1ccc(N(CC(=O)Nc2ccc(S(=O)(=O)NC3CCN(C)CC3)cc2)S(=O)(=O)c2ccc(Cl)cc2)cc1`, 47.6% (inactive).
With `N#CC1=C(N)Oc2ccc3ccccc3c2C1c1ccccc1` (configuration not stated) the figure was 19.4% (inactive).
For `COc1ccc(C(=O)/C=C/c2cc(-c3cc(OC)c(OC)c(OC)c3)n[nH]2)cc1OC`, the growth was -88.7% (active).
With `Cn1c(/C(C#N)=C/c2ccc3ccccc3c2)cc2ccccc21` the figure was 8.56% (active).
For the compound `CCN(CC)c1ccc(/C=C/c2cc(C)c3ccccc3n2)cc1`, the growth was 22.8% (inactive).
